Measurements reported in the supplement of paper PMC9262897, “Low-cost anti-mycobacterial drug discovery using engineered E. coli” (Nature Communications, 2022).
Counter-ions that a name gives are not always drawn. ± gives the standard deviation of the averaged measurements.

What was measured:
Test in all cases: growth (OD600 after 10 h); higher = more growth (less inhibition)
[1] = test system: E. coli TESEC Alr+ wild-type control; details: compound 0.1 mM; raw OD600 reference: median of DMSO wells 0.241, cell-free background 0.041
Experimental: (§1)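 TESEC Mtb Alr E. coli, or the Alr+ wild-type control, in 384-well plates with Prestwick library compounds at 0.1 mM and 1% DMSO, across arabinose induction levels of 1E3 to 1E7 nM. Growth is read as OD600 after 10 h at 37 °C in triplicate biological replicates.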

E. coli TESEC Mtb Alr [2] = details: compound 0.1 mM
Experimental: as §1

E. coli TESEC Mtb Asd = details: compound 0.1 mM
Experimental: (§2)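 TESEC E. coli strains in which the native enzyme is deleted and replaced by arabinose-inducible Mtb Asd, DapB, CysH or TrpD, each grown in its selective medium. Strains were screened against the Prestwick library at 0.1 mM and 1% DMSO in 384-well format at low and high arabinose induction. Growth is read as OD600 after 10 h in triplicate.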

E. coli TESEC Mtb DapB = details: compound 0.1 mM
Experimental: as §2

[3] = test system: E. coli TESEC Alr+ wild-type control; details: compound 0.1 mM; raw OD600 reference: median of DMSO wells 0.49, cell-free background 0.052
Experimental: (§3)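 TESEC Mtb Alr E. coli (ΔaraC ΔtolC ΔentC Δalr ΔdadX, arabinose-inducible Mtb Alr) or the Alr+ wild-type control strain, grown in defined M9-fructose medium without D-alanine in 96-well plates with Prestwick library compounds at 0.1 mM and 1% DMSO. Low Alr induction is 0.1 µM arabinose and high induction is 10 mM arabinose.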

E. coli TESEC Mtb Alr [4] = details: compound 0.1 mM; remark: listed apart in the source
Experimental: as §3

[5] = arabinose 1000 nM, raw OD600 reference: median of DMSO wells 0.294, cell-free background 0.041
[6] = arabinose 10000 nM, raw OD600 reference: median of DMSO wells 0.264, cell-free background 0.041
[7] = arabinose 100000 nM, raw OD600 reference: median of DMSO wells 0.201, cell-free background 0.041
[8] = arabinose 1000000 nM, raw OD600 reference: median of DMSO wells 0.193, cell-free background 0.041
[9] = arabinose 10000000 nM, raw OD600 reference: median of DMSO wells 0.146, cell-free background 0.041
[10] = arabinose induction (level): High, raw OD600 reference: median of DMSO wells 0.331, cell-free background 0.041
[11] = arabinose induction (level): Low, raw OD600 reference: median of DMSO wells 0.417, cell-free background 0.041
[12] = arabinose induction (level): High, raw OD600 reference: median of DMSO wells […], cell-free background 0.041
[13] = arabinose induction (level): Low, raw OD600 reference: median of DMSO wells 0.227, cell-free background 0.041
[14] = arabinose 100 nM, raw OD600 reference: median of DMSO wells 0.413, cell-free background 0.052
[15] = arabinose 10000000 nM, raw OD600 reference: median of DMSO wells […], cell-free background 0.052

Structure (SMILES)	growth [1]	growth (E. coli TESEC Mtb Alr [2]; [5])	growth (E. coli TESEC Mtb Alr [2]; [6])	growth (E. coli TESEC Mtb Alr [2]; [7])	growth (E. coli TESEC Mtb Alr [2]; [8])	growth (E. coli TESEC Mtb Alr [2]; [9])	growth (E. coli TESEC Mtb Asd; [10])	growth (E. coli TESEC Mtb Asd; [11])	growth (E. coli TESEC Mtb DapB; [12])	growth (E. coli TESEC Mtb DapB; [13])	growth [3]	growth (E. coli TESEC Mtb Alr [4]; [14])	growth (E. coli TESEC Mtb Alr [4]; [15])
Cc1cccn2c(=O)c(-c3nnn[nH]3)cnc12 [Pemirolast potassium]	0.218 ± 0.011	0.268 ± 0.011	0.2352 ± 0.0021	0.151 ± 0.0021	0.148 ± 0.0043	0.125 ± 0.0032	0.284 ± 0.1	0.371 ± 0.089	0.212 ± 0.028	0.223 ± 0.014	0.49 ± 0.067	0.421 ± 0.012	0.311 ± 0.014
CC12CC3CC(C)(C1)CC(N)(C3)C2 [Memantine Hydrochloride]	0.161 ± 0.005	0.207 ± 0.007	0.237 ± 0.017	0.184 ± 0.0066	0.195 ± 0.019	0.175 ± 0.0048	0.256 ± 0.039	0.155 ± 0.011	0.165 ± 0.011	0.199 ± 0.0086	0.503 ± 0.12	0.398 ± 0.018	0.392 ± 0.018
CC[N+](CC)(CC(=O)Nc1c(C)cccc1C)Cc1ccccc1 [Denatonium benzoate]	0.216 ± 0.0039	0.27 ± 0.0093	0.254 ± 0.006	0.182 ± 0.034	0.173 ± 0.014	0.132 ± 0.0092	0.401 ± 0.018	0.46 ± 0.0089	0.189 ± 0.015	0.224 ± 0.024	0.439 ± 0.016	0.402 ± 0.018	0.338 ± 0.02
Nc1cc(-c2ccncc2)c[nH]c1=O [Amrinone]	0.237 ± 0.0081	0.308 ± 0.015	0.277 ± 0.017	0.193 ± 0.012	0.188 ± 0.0077	0.162 ± 0.008	0.463 ± 0.012	0.385 ± 0.074	0.206 ± 0.0051	0.271 ± 0.011	0.446 ± 0.027	0.38 ± 0.043	0.362 ± 0.026
CCN(CC)CCOCCOC(=O)C1(c2ccccc2)CCCC1 [Carbetapentane citrate]	0.203 ± 0.0053	0.275 ± 0.015	0.249 ± 0.0094	0.191 ± 0.03	0.133 ± 0.004	0.161 ± 0.0033	0.153 ± 0.017	0.294 ± 0.064	0.185 ± 0.021	0.199 ± 0.011	0.539 ± 0.035	0.41 ± 0.0084	0.288 ± 0.012
CC(C)NCC(O)c1ccc(O)c(O)c1 (single isomer, unassigned; (-)) [(-)-Isoproterenol hydrochloride]	0.236 ± 0.0036	0.289 ± 0.0076	0.278 ± 0.015	0.184 ± 0.02	0.199 ± 0.004	0.143 ± 0.0042	0.281 ± 0.052	0.392 ± 0.03	0.191 ± 0.014	0.23 ± 0.035	0.539 ± 0.066	0.4345 ± 0.003	0.32 ± 0.02
COc1c2occc2c(OC)c2c(=O)cc(C)oc12 [Khellin]	0.206 ± 0.0044	0.2539 ± 0.0022	0.245 ± 0.0065	0.189 ± 0.0037	0.149 ± 0.0057	0.1439 ± 0.00044	0.317 ± 0.081	0.35 ± 0.016	0.182 ± 0.0039	0.253 ± 0.1	0.418 ± 0.038	0.3963 ± 0.0035	0.306 ± 0.032
OCCOCCN1CCN(C(c2ccccc2)c2ccc(Cl)cc2)CC1 (stereo not drawn) [Hydroxyzine dihydrochloride]	0.142 ± 0.0048	0.202 ± 0.0073	0.243 ± 0.004	0.171 ± 0.0032	0.11 ± 0.0035	0.1214 ± 0.0011	0.164 ± 0.0026	0.27 ± 0.013	0.182 ± 0.011	0.239 ± 0.048	0.45 ± 0.02	0.421 ± 0.009	0.219 ± 0.011
CC(C)(O)c1ccccc1CC[C@@H](SCC1(CC(=O)O)CC1)c1cccc(/C=C/c2ccc3ccc(Cl)cc3n2)c1 [Montelukast]	0.24 ± 0.013	0.281 ± 0.0035	0.317 ± 0.012	0.31 ± 0.019	0.206 ± 0.0075	0.261 ± 0.012	0.219 ± 0.028	0.347 ± 0.065	0.183 ± 0.025	0.253 ± 0.023	0.566 ± 0.061	0.479 ± 0.027	0.376 ± 0.026
CC1(C)S[C@@H]2[C@H](NC(=O)Cc3ccccc3)C(=O)N2[C@H]1C(=O)O [Benzylpenicillin sodium]	0.237 ± 0.005	0.2824 ± 0.00081	0.282 ± 0.0074	0.172 ± 0.011	0.227 ± 0.017	0.132 ± 0.0078	0.331 ± 0.1	0.385 ± 0.06	0.204 ± 0.013	0.229 ± 0.017	0.533 ± 0.11	0.434 ± 0.0042	0.363 ± 0.0066
Nc1ccc(S(=O)(=O)Nc2cnc3ccccc3n2)cc1 [Sulfaquinoxaline sodium salt]	0.221 ± 0.0039	0.266 ± 0.02	0.171 ± 0.004	0.21 ± 0.0087	0.1074 ± 0.00085	0.137 ± 0.0051	0.289 ± 0.073	0.396 ± 0.028	0.181 ± 0.012	0.204 ± 0.022	0.47 ± 0.082	0.419 ± 0.0091	0.297 ± 0.0077
CC(C)(C)NC(=O)[C@@H]1CN(Cc2cccnc2)CCN1C[C@@H](O)C[C@@H](Cc1ccccc1)C(=O)N[C@H]1c2ccccc2C[C@H]1O [Indinavir sulfate]	0.2105 ± 0.00051	0.293 ± 0.014	0.241 ± 0.0041	0.221 ± 0.02	0.149 ± 0.0054	0.139 ± 0.004	0.239 ± 0.05	0.403 ± 0.025	0.216 ± 0.0067	0.286 ± 0.022	0.558 ± 0.12	0.422 ± 0.014	0.281 ± 0.01
CN1Cc2c(N)cccc2C(c2ccccc2)C1 (stereo not drawn) [Nomifensine maleate]	0.225 ± 0.0061	0.273 ± 0.0089	0.249 ± 0.0043	0.19 ± 0.036	0.1674 ± 0.0015	0.141 ± 0.0063	0.243 ± 0.026	0.357 ± 0.038	0.175 ± 0.013	0.181 ± 0.025	0.498 ± 0.078	0.4122 ± 0.0024	0.348 ± 0.019
CN1C(C(=O)Nc2ccccn2)=C(O)c2sccc2S1(=O)=O [Tenoxicam]	0.195 ± 0.0081	0.238 ± 0.0097	0.223 ± 0.0086	0.212 ± 0.0097	0.152 ± 0.0064	0.139 ± 0.0027	0.281 ± 0.11	0.223 ± 0.01	0.185 ± 0.0085	0.18 ± 0.0088	0.493 ± 0.051	0.375 ± 0.05	0.277 ± 0.01
C[C@]12CC[C@H]3[C@@H](CCC4=CC(=O)CC[C@@]43C)[C@@H]1CC[C@@H]2C(=O)CO [Deoxycorticosterone]	0.119 ± 0.0025	0.163 ± 0.022	0.152 ± 0.0059	0.122 ± 0.0033	0.107 ± 0.002	0.127 ± 0.006	0.363 ± 0.012	0.245 ± 0.01	0.136 ± 0.008	0.165 ± 0.0069	0.333 ± 0.018	0.362 ± 0.022	0.157 ± 0.0071
OC(CCN1CCCCC1)(c1ccccc1)C1CCCCC1 (stereo not drawn) [Trihexyphenidyl-D,L Hydrochloride]	0.222 ± 0.012	0.316 ± 0.019	0.265 ± 0.012	0.194 ± 0.0034	0.147 ± 0.0092	0.164 ± 0.0019	0.299 ± 0.04	0.43 ± 0.071	0.179 ± 0.016	0.22 ± 0.018	0.452 ± 0.031	0.4127 ± 0.0033	0.324 ± 0.024
